Shiga toxin inh – Shiga toxin inhibition; Vero cells, Shiga toxin protein synthesis inhibition reporter; inhibition, % at 38.7 µM; 290,000 tested, 9.2% active; AID 2315; in the data active = inhibition mostly above about 28%, no sharp cut-off; inactive = mostly below about 43%; note: 0% is about no effect
Pf growth 96h – P. falciparum growth inhibition at 96 hours. P. falciparum luciferase reporter growth, 96 h. Potency, µM (doses to about 28.7 µM), without a hit: at the highest dose activity change, negative = inhibition, most hits filed as inhibitors. 320,000 tested, 6.9% active; note: potency is the fitted concentration of half-maximal effect; % is set by controls: 0 for no effect and ±100 for the full control effect
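P. falciparum expressing integrated firefly luciferase grown in erythrocytes (2% hematocrit, 0.05% parasitemia final) with compounds for 96 hours at 37 C, 5% CO2. Growth inhibition read as loss of luminescence after adding luciferase detection reagent.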
Pf growth 48h – P. falciparum growth inhibition at 48 hours (one generation); P. falciparum luciferase growth in erythrocytes, 48 h; Potency, µM (doses to about 28.7 µM), for the others: at the highest dose activity change, negative = inhibition, most hits filed as inhibitors; 310,000 tested, 5.9% active; note: potency is the fitted concentration of half-maximal effect; % is set by controls: 0 for no effect and ±100 for the full control effect
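Cell-based growth assay: transgenic P. falciparum expressing firefly luciferase, cultured in red cells within RPMI 1640 containing 0.5% w/v Albumax, 24 mM bicarbonate and gentamycin. A drop in luciferase activity indicates inhibition.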
CHX counter – counter-screen for Shiga toxin inhibitors: cycloheximide protein synthesis inhibition. cell reporter, cycloheximide protein synthesis inhibition counterscreen. max response, %. 300,000 tested, 12% active; in the data active = max response mostly above about 13%, no sharp cut-off; inactive = mostly below about 14%; note: read at 38.3 µM for the half of the compounds with a filed dose; 0% is about no effect
Giardia FBPA inh – inhibitors of Giardia lamblia fructose-1,6-bisphosphate aldolase | A8B2U2 | 290,000 tested, 0.71% active | Potency, µM (doses to about 59.6 µM), for the others: at the top dose activity, negative = inhibition, most hits filed as inhibitors | purified Giardia FBPA; note: potency is the fitted concentration of half-maximal effect; % is set by controls: 0 for no effect and ±100 for the full control effect; nearly all actives have a fitted effect of over 55% in size
Target sequence (A8B2U2 whole entry, looked up): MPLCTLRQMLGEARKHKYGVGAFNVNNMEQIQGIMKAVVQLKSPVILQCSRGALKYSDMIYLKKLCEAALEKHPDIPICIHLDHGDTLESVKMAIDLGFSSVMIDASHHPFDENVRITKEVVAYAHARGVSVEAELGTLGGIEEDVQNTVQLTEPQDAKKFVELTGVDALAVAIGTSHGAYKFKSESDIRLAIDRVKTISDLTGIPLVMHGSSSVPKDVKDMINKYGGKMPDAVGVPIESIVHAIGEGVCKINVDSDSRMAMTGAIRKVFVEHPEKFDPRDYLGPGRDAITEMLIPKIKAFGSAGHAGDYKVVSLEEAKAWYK
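40 nM FBPA preincubated 10 min at RT with compound (up to 57.5 uM final), then substrate plus GAPDH/TPI/NAD/arsenate coupling and diaphorase/resazurin added. Fluorescence read after 20 min at RT, 525/598 nm.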
NS1 inh – blocks influenza NS1 protein function | Potency, µM (doses to about 46.1 µM), for inactives: top-dose activity, positive = more growth | 270,000 tested, 0.4% active | AID 2326; calls by dose curve; note: potency is the fitted concentration of half-maximal effect; actives are rising curves; nearly all actives have a fitted effect of over 50% in size
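S. cerevisiae expressing influenza A NS1, grown in glucose, washed, then diluted 1:100 into pH 6.0 -URA galactose medium with 23 nl compound. Growth recovery read as OD600; NS1-free strain serves as control.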
An asterisk follows results filed as active; i = inactive; ? = inconclusive; · = not tested or not shown; [ ] = remark or other dose. This is a sample that favours compounds with a hit; in the whole collection about 21% have one here. Unless noted, calls come from the whole dose curve; as a rule, active = well fitted curve in the direction sought with a large enough effect; inconclusive = small, poorly fitted or top-dose-only effect, or another doubt; inactive = no such curve, though single readings can be large; an effect the other way counts as inactive or inconclusive.

SMILES | Shiga toxin inh | Pf growth 96h | Pf growth 48h | CHX counter | Giardia FBPA inh | NS1 inh
O=C(COC(=O)CC1CCCC1)Nc1cc2c(cc1Cl)C(=O)c1ccccc1C2=O | 41 | 177% | · | 32* | -2% | -69%
COC(=O)N1CCC[C@@]2(CCN(c3ccncc3)C2)C1 | · | · | · | · | 2% | ·
CC1CCCCN1CCCNC(=O)c1ccc(NC(=O)C2=CSCCO2)cc1 (stereo not drawn) | 3 | ? | 9% | 1 | · | 7%
O=C(c1c[nH]c2ccccc12)C(O)C(c1ccccc1)N1CCOCC1 (stereo not drawn) | 7 | 13% | -4% | -1 | 0% | -3%
O=C(NCc1nnc(SCc2ccc(F)cc2)n1-c1ccccc1)C12CC3CC(CC(C3)C1)C2 | -7 | ? | 9.3µM* | -9 | -3% | -3%
CCOc1ccccc1NC(=O)c1ccccc1-c1nc(-c2ccccc2)no1 | 37 | 8.3µM* | ? | 27* | 3% | -45%
CC(C)CCCC(C)C1CCC2C3CC=C4CC(O)CCC4(C)C3CCC12C (stereo not drawn) | · | · | · | · | 8% | ·
COc1ccc(/C=C(\NC(=O)c2ccc(Cl)cc2)C(=O)NCC2CCCO2)cc1OC (stereo not drawn) | 9 | 5% | -16% | 7 | -6% | -17%
O=c1cc(-c2ccccc2)c2ccc(O)c(CN3CCCCC3)c2o1 | 3 | 27% | 10µM* | -3 | 0% | ?
COCCNC(=O)c1cc2sccc2n1C | -2 | 13% | 16% | 0 | 3% | 5%
CCn1c(CCNC(=O)c2ccc(OC)c(OC)c2)nc2ccccc21 | 7 | ? | -29% | -2 | -1% | -3%
S=C1NC2(CCCC2)Nc2ccccc21 | 103* | -19% | 22% | 38* | ? | 7%
CN1CCN(c2ccc(-c3cc(O)c4ncccc4c3)cc2)CC1 | · | 2.6µM* | 2.6µM* | · | · | ·
CC(=O)NC(=S)Nc1cccc(S(=O)(=O)NC2=NCCC2)c1 | -1 | -7% | 12% | -4 | 4% | 0%
CCc1ccc(C2C(C#N)=C(N)C(C#N)(C#N)C3=CCC(C(C)(C)C)CC32)cc1 (stereo not drawn) | 23 | 13µM* | 13µM* | 16 | ? | 17%
CN(C)/C=C/C(=O)c1ccc(F)cc1 | 99 | 93% | -4% | 21* | -1% | -36%
CN1CCN(C(=O)c2ccc3c(c2)N(Cc2ccc(Cl)cc2)C(=O)c2ccccc2S3=O)CC1 (stereo not drawn) | -18 | -19% | 10µM* | -3 | 4% | -9%
COc1ccc(-c2nnc(SCC(=O)/C(C#N)=C(\C)N)o2)cc1 | 107* | 0% | 144% | 38* | -1% | 3%
COc1ccc2nc(SCC(=O)/C(C#N)=C(\C)N)[nH]c2c1 | 97* | i | 92% | 47* | 1% | 10%
CCCC[N+]12CCC(CC1)C(=C(c1ccccc1)c1ccccc1)C2 | -5 | 0.74µM* | 1.3µM* | -3 | 5% | 0%
COc1ccc(/C=C/C(=O)NCCc2c[nH]c3ccccc23)cc1OC | -1 | 15µM* | 8.3µM* | -1 | -5% | -18%
CCCC(=O)Nc1ccc(S(=O)(=O)Nc2cc(OC)ncn2)cc1 | 11 | 18% | -10% | 2 | -26% | -2%
Cc1nc(Cl)sc1C(=O)Nc1ccc2ccccc2c1 | 192* | 248% | 187% | 66* | -1% | -12%
Cc1ccc2nc(NCCCN3CCOCC3)c(C=NCCCN3CCOCC3)c(=O)n2c1 | 25 | -3% | 5% | 9.9* | 0% | -3%
CCOc1ccc(N(C(=O)OC(C)(C)C)C(=O)c2ccc(O[Si](C)(C)C(C)(C)C)cc2)c(I)c1 | 9 | · | · | 7 | -1% | ·
SMILES | Shiga toxin inh | Pf growth 96h | Pf growth 48h | CHX counter | Giardia FBPA inh | NS1 inh
CC(=O)C1=NN(c2ccccc2)C(c2ccc3c(c2)OCO3)N1c1ccccc1 (stereo not drawn) | 24 | ? | ? | -1 | -1% | 2%
COC(=O)C1=C(c2cccc(OCc3ccccc3)c2)C[C@@H]2CC[C@H]1N2C(=O)NCCOc1ccc(OC)cc1 | · | ? | 7.4µM* | · | · | ·
O=C(NNC1=C(C(=O)C(F)(F)F)CCC1)c1ccc(Cl)cc1 | 86* | 2.9µM* | 19% | 18* | -17% | -126%
CC(=O)Oc1cc2c(C(=O)NCc3ccncc3)c(C)oc2c2ccccc12 | 13 | ? | -14% | 8.6* | ? | -4%
COc1ccc(OC)c(C(C(=O)NC2CCCCC2)N(C(=O)c2snc(C(N)=O)c2N)c2ccccc2OC)c1 (stereo not drawn) | -7 | 0% | 2.6µM* | 6 | · | ?
O=C(Nc1ccc2c(c1)OCCO2)C1CCN(C(=O)c2ccc(Br)cc2)CC1 | 41 | 2.6µM* | -2% | 18* | -4% | -9%
CCOC(=O)c1cc2sccc2n1CC(=O)Nc1ccc(OC)cc1OC | -6 | -1%[5.75 µM] | ? | 1 | 2% | -2%
Cc1ccc(NC(=O)c2cc(=O)[nH]c3ccccc23)cc1 | -7 | 7% | -1% | -4 | 1% | 5%
COc1ccc([C@@H]2C[C@H](c3ccccc3)Oc3cc(OC)c(OC)c(OC)c32)cc1 | -4 | ? | 9.3µM* | -2 | -19% | 1%
CCCNC(=O)c1[nH]c(C)c(C(=O)OCC)c1C | -2 | 43% | 26% | 10 | -1% | -1%
CC(C)(C)c1ccc(C(=O)NNC(=O)c2ccc(Cl)cc2)cc1 | -8 | ? | 2% | -3 | 0% | 7%
O=C(N/N=C/c1c[nH]c2ccccc12)c1cc(-c2cccc3ccccc23)n[nH]1 | 27 | -9% | 1% | 19* | 0% | 19%
Cc1ccc2[nH]c(C(=O)N3CCN(c4cccc(Cl)c4)CC3)cc2c1 | · | -24% | -27% | 5 | 7% | 8%
CCOCCc1nnc(NC(=O)c2cc(OC)c(OC)c(OC)c2)s1 | -7 | · | -8% | -2 | 0% | -7%
CC1=C(C(=O)Nc2cccc(C(=O)NC(C)c3ccccc3)c2)SCCO1 (stereo not drawn) | -5 | ? | ? | 0 | 7% | -11%
Cc1ccccc1NC(=O)COc1ccccc1C | 27 | -2% | ? | 16* | 5% | -18%
Oc1ccc(/C=N/NC(=S)Nc2cccnc2)c(O)c1 | 52* | 0% | 6.6µM* | 29* | -5% | 5%
O=C(c1ccco1)N1CCN(c2ncnc3c2[nH]c2ccc(Br)cc23)CC1 | -4 | ? | 9.3µM* | 2 | -4% | 10%
NC(=O)C1CCN(c2nc(C3CC3)nc3c2nnn3Cc2ccccc2Cl)CC1 | -16 | -8%[5.75 µM] | ? | 10 | -5% | -9%
CCn1c(/C=C/c2ccc(O)cc2)nc2ccccc2c1=O | 9 | ? | -1% | 10 | -1% | -25%
CC(C)(C)NC[C@@H](O)c1ccc(O)c(CO)n1 | · | -16% | -3% | · | · | -11%
